40 compounds from PubChem BioAssay (Tox21) can be followed below.

Molecules are shown by their SMILES. Results filed as inconclusive are left out. Values without a mark were called inactive. Activity calls are given as the source filed them. Calls come from the whole dose curve; as a rule, active = well fitted activation curve with a large enough effect in the repeat runs; inconclusive = weak or mixed curves; inactive = flat fitted curve, though single readings scatter.
% is set by controls: 0 for no effect and ±100 for the full control effect; potency is the fitted concentration of half-maximal effect.

The nature of the test: A CellTox Green Cytotoxicity Assay to monitor cytotoxicity in HEK293 cells - 8 hour (AID 1224884). Note: nearly all actives have a fitted effect of over 35% in size. The note with it: CellTox Green fluorescence; series mostly up to 76.8 µM; cytotoxicity increase: at the top concentration. An excerpt:
National Center for Advancing Translational Sciences [NCATS]
NIH Chemical Genomics Center [NCGC]
U.S. Environmental Protection Agency [EPA]
National Institutes of Environmental Health Sciences [NIEHS]
National Toxicology Program [NTP]
Cell-based models are critical for drug discovery. Determining the natural cytotoxic effects resulting from test compounds is an essential research activity. A CellTox Green Cytotoxicity Assay to monitor cytotoxicity in real time of continues cell culture during 40 hours of the compound treatment was used to screen Tox21 10K library compounds in Hek293 cells. CellTox Green Cytotoxicity Assay is a nonlytic, homogeneous, biofluorescent method to measure cytotoxicity in cell culture after experimental manipulation. The assay system uses a proprietary asymmetric cyanine dye that is excluded from viable cells but preferentially stains the dead cell's DNA. […] Viable cells produce no appreciable increases in fluorescence. Therefore, the fluorescence signal produced by the binding interaction with dead cell DNA is proportional to cytotoxicity.
The mixture of Hek293 cell suspension and reagents were dispensed at 600cells/6 ul/well in 1536-well tissue culture treated black solid bottom plates using a Multidrop dispenser. After the assay plates were incubated at a 37 C/5% CO2 incubator for 5 hours, 23 nL of compounds dissolved in DMSO, positive and negative controls was transferred to the assay plate by a pintool work station. The plates were incubated at 37 C for 40 hours. The fluorescence intensity were measured at 0h, 8h, 16h, 24h, 32h and 40h time points using ViewLux plate reader during compound treatment.
As for `CCCCCOc1ccccc1/C(=C\SC)n1ccnc1`, the “cytotoxicity increase” value was -15.2% [at 35.3 µM].
Same read-out and setting: then `O=CC=C(c1ccccc1)c1ccccc1`, with 14.9%; and `CCCC(C)c1ccccc1O` (stereo not given), with 21.2%.
The same measure, in the same setting: then `C/C=C(\C)C(=O)OCc1ccccc1`, with -0.4%.
Same read-out and setting: with `Cn1cc(C(=O)[C@@H]2CCc3nc[nH]c3C2)c2ccccc21` the figure was -0.271% [at 35.3 µM]; with `O=Cc1cc(O)ccc1Br`, 18.8%; with `CCOC(=O)c1nc(C(Cl)(Cl)Cl)n(-c2ccc(Cl)cc2Cl)n1`, -3.67%.
For the compound `Clc1ccc2cc3ccccc3cc2c1`, the “cytotoxicity increase” value is 13.8%.
With `CC[C@@]1(O)C(=O)OCc2c1cc1n(c2=O)Cc2cc3c(CN(C)C)c(O)ccc3nc2-1`, the Potency was 26.8 µM (active).
For `NNc1nc(-c2ccc(N)cc2)cs1`, the “cytotoxicity increase” value was -14.9%.
`Cc1c(C)c2c(c(C)c1OC(=O)CCC(=O)O)CC[C@@](C)(CCC[C@H](C)CCC[C@H](C)CCCC(C)C)O2`: the “cytotoxicity increase” value is -2.87%.
Same read-out and setting: then `O=C(NO)C1(NS(=O)(=O)c2ccc(Oc3ccc(F)cc3)cc2)CCOCC1`, with 1.08%.
Regarding `CCCC(=O)OC[C@@H](OC(=O)CCC)[C@@H](OC(=O)CCC)[C@H](Cn1c2nc(=O)[nH]c(=O)c-2nc2cc(C)c(C)cc21)OC(=O)CCC`, the Potency is 21.3 µM (active).
With `COc1c(C)c2c(c(O)c1C/C=C(\C)CCC(=O)O)C(=O)OC2`, the “cytotoxicity increase” value was 7.78% [at 35.3 µM].
On to `Cc1cc(=O)oc2cc(N(C)C)ccc12`, for which the “cytotoxicity increase” value is 8.87%.
Still for that read-out and setting: then `C[C@@H]1C[C@H]2[C@@H]3CCC4=CC(=O)C=C[C@]4(C)[C@@]3(Cl)[C@@H](O)C[C@]2(C)[C@@]1(OC(=O)c1ccco1)C(=O)CCl`, with -12.1% [at 35.3 µM]; and `Cc1cccc(S(=O)(=O)O)c1C`, with -10.8%.
Regarding `CCN(CC)CCNC(=O)c1c(C)[nH]c(/C=C2\C(=O)Nc3ccc(F)cc32)c1C`, the Potency is 23.9 µM (active).
In the case of `O=C(Nc1cccc([N+](=O)[O-])c1)c1cc2ccccc2cc1O`, the “cytotoxicity increase” value is -2.02%.
Regarding `O=C1CCCc2c1cc1ccc3cccc4ccc2c1c34`, the “cytotoxicity increase” value was 16.3%.
The same measure, in the same setting: with `CC(NN)c1ccccc1` (stereo not given) the figure was -1.23% [at 15.8 µM].
Same read-out and setting: with `Nc1ccccc1O` the figure was -1.83%; with `O=C(Nc1cccc(C(F)(F)F)c1)c1cc(Br)cc(Br)c1O`, -1.67%.
Same read-out and setting: then `COc1cc(/C=C/C(=O)O[C@H]2CC[C@]34C[C@]35CC[C@]3(C)[C@@H]([C@H](C)CCC=C(C)C)CC[C@@]3(C)[C@@H]5CC[C@H]4C2(C)C)ccc1O`, with -2.59% [at 35.3 µM].
With `CCCCCCCCCCCC(=O)NCCCN(C)C`, the Potency is 54.9 µM (active).
Turning to `O=c1cccccc1O`, the “cytotoxicity increase” value is -14.3%.
Still for that read-out and setting: then `NC(=O)N1C(=O)C(C(=O)c2cc(Cl)cs2)c2cc(F)c(Cl)cc21` (stereo not given), with -14.1%; and `CN(C)c1ccc(C2(c3ccc(N(C)C)cc3)OC(=O)c3cc(N(C)C)ccc32)cc1`, with 6.44%.
Still for that read-out and setting: with `CCOc1ccc2nc3cc(N)ccc3c(N)c2c1` the figure was -4.62% [at 35.3 µM]; with `CNc1ccc(O)cc1`, 2.96%; with `O=[N+]([O-])c1cc(Cl)c(Cl)c(Cl)c1Cl`, 8.74%.
On the same count and under the same terms, with `O=C(O)c1c(Cl)cccc1Cl` the figure was 0.171%; with `N=C1C=CC(=C(c2ccc(N)cc2)c2ccc(N)cc2)C=C1`, -24%; with `CC(C)(C)C1CCC(CC2=C(O)c3ccccc3C(=O)C2=O)CC1` (stereo not given), 22.4% [at 35.3 µM].
For the compound `Oc1c(Cl)cc(Cl)c2cccnc12`, the “cytotoxicity increase” value is 18.8% [at 35.3 µM].
In the case of `CO[Si](CCCNc1ccccc1)(OC)OC`, the “cytotoxicity increase” value is -14.4%.
Still for that read-out and setting: then `NNc1nc(-c2ccccc2)cs1`, with -18%.
The same measure, in the same setting: with `Oc1cccc2cc3cccc(O)c3c(O)c12` the figure was -9.03%; with `O=C(OC[C@H]1O[C@@H](OC(=O)c2cc(O)c(O)c(OC(=O)c3cc(O)c(O)c(O)c3)c2)[C@H](OC(=O)c2cc(O)c(O)c(OC(=O)c3cc(O)c(O)c(O)c3)c2)[C@@H](OC(=O)c2cc(O)c(O)c(OC(=O)c3cc(O)c(O)c(O)c3)c2)[C@@H]1OC(=O)c1cc(O)c(O)c(OC(=O)c2cc(O)c(O)c(O)c2)c1)c1cc(O)c(O)c(OC(=O)c2cc(O)c(O)c(O)c2)c1`, -34.5% [at 15.8 µM].
On the same count and under the same terms, then `Cc1cc2c(cc1C(F)(F)F)N(C(=O)Nc1ccc(Oc3cccnc3C)nc1)CC2`, with -2.92%.
